Results with a measured potency or affinity are listed apart.
Key:
[1] = test system: Klebsiella pneumoniae; details: Concentration 32 ug.mL-1;; ASSAY_TEST Inhibition of Bacterial Growth; detection method Absorption (OD600); MEDIA CAMHB; plate type 384well; NBS; CORNING #3640; time 18 hr
[2] = test system: Candida albicans; details: Concentration 32 ug.mL-1; ASSAY_TEST Inhibition of Fungal Growth; detection method Absorption (OD530)
[3] = test system: Cryptococcus neoformans; details: Concentration 32 ug.mL-1; ASSAY_TEST Inhibition of Fungal Growth; detection method Resazurin; Absorption (OD600-OD570); plate type 384well; NBS; CORNING #3640

SMILES	Inhibition [1]	Inhibition [2]	Inhibition [3]
O=C(Cn1nc2ccc(Sc3cccc(F)c3)nn2c1=O)Nc1cccc(C(F)(F)F)c1	3.15%	0.5%	-9.77%
COC(=O)c1sccc1NC(=O)CSc1nc2ccccc2n2c(C)nnc12	6.24%	5.11%	-2.05%
O=C(Cn1nc2c3cc(-c4ccc(F)cc4)nn3ccn2c1=O)Nc1ccc(Br)cc1	2.07%	14.76%	4.1%
Cc1nnc2ccc(S(=O)(=O)N(Cc3cccc(F)c3)c3ccc(F)c(F)c3)cn12	2.49%	1.97%	-11.8%
Cc1ccc2c(c1)N(C(=O)Cn1nc3ccc(SC(C)(C)C)nn3c1=O)CCO2	14.93%	9.3%	-18.35%
COc1ccccc1CNC(=O)Cn1nc2c(N3CCC(C)CC3)nccn2c1=O	13.15%	4.39%	-8.45%
CCCc1nnc2c(=O)n(CC(=O)Nc3ccc4c(c3)OCCO4)c3ccccc3n12	-1.14%	4.16%	-31.27%
Cc1ccc(Oc2nccn3c(=O)n(CC(=O)N4CCN(c5ccc(F)cc5)CC4)nc23)cc1	19.83%	0.18%	-7.7%
O=c1c2sccc2n2c(=S)[nH]nc2n1CC1CCCO1 (stereo not given)	6.97%	-1.18%	-5.63%
COc1ccccc1NC(=O)CSc1nnc2c(=O)n(-c3ccc(C)c(C)c3)ccn12	7.95%	1.21%	-7.82%
CCC(C)NC(=O)Cn1nc2n(Cc3ccco3)c(=O)c3sccc3n2c1=O (stereo not given)	10.15%	-0.07%	-9.56%
O=c1c2sccc2n2c(SCc3cccc(C(F)(F)F)c3)nnc2n1Cc1cccs1	1.3%	16.7%	-17.87%
CC(=O)c1ccc(NC(=O)Cn2nc3c(Sc4ccc(C)cc4C)nccn3c2=O)cc1	-3.02%	1.94%	-20.51%
COc1cccc(-n2ccn3c(SCC(=O)Nc4ccc(OC)c(OC)c4)nnc3c2=O)c1	16.13%	5.16%	-5.69%
CCCCN(CC)c1ccc2nnc(CCc3nc(-c4ccc(OCc5ccccc5)cc4)no3)n2n1	10.12%	5.5%	-16.46%
O=C(CSc1nnc2c(=O)n(-c3ccccc3)ccn12)c1c[nH]c2ccccc12	19.5%	3.09%	-9.19%
CCCN(C)c1nccn2c(=O)n(CC(=O)Nc3cccc(C(F)(F)F)c3)nc12	7.15%	-0.05%	-3.78%
CCCCc1ccc(NC(=O)Cn2nc3c(N4CCSCC4)nc4ccccc4n3c2=O)cc1	15.26%	-0.87%	-24.44%
CC(C)CCn1c(=O)c2ccc(C(=O)NC3CCCCC3)cc2n2c(=S)[nH]nc12	1.69%	2.77%	-13.59%
COc1ccc(CNC(=O)Cn2nc3c(Sc4ccc(C)cc4C)nccn3c2=O)cc1	6.84%	-0.37%	-7.66%

SMILES	Inhibition [1]	Inhibition [2]	Inhibition [3]
COc1cccc(-n2ccn3c(SCc4ccc(C)cc4)nnc3c2=O)c1	12.94%	3.44%	-15.83%
COc1cccc(CN(c2cccc(F)c2)S(=O)(=O)c2ccc3nnc(C)n3c2)c1	3.28%	3.11%	-1.07%
Cc1cccc(Oc2nc3ccccc3n3c(=O)n(CC(=O)NCc4ccco4)nc23)c1C	3.72%	36.74%	-27.2%
Cc1ccc(CN(c2ccc(F)cc2)S(=O)(=O)c2ccc3nnc(C)n3c2)cc1	-1.29%	5.66%	-6.24%
Cc1cc(C)cc(NC(=O)Cn2nc3ccc(SC(C)(C)C)nn3c2=O)c1	7.43%	7%	-18.29%
CCOC(=O)c1ccccc1NC(=O)Cn1nc2ccc(Sc3ccc(C)cc3)nn2c1=O	14.69%	-1.17%	-9.49%
CCc1nnc2c(SCC(=O)Nc3ccc4c(c3)OCCO4)nc3ccccc3n12	7.64%	5.98%	-5.14%
CCc1ccccc1Sc1nccn2c(=O)n(CC(=O)Nc3ccc(OC)cc3)nc12	0.32%	4.23%	-13.58%
Cc1cccc(CSc2nnc3c(=O)n(-c4ccc(Br)cc4)ccn23)c1	-2.02%	2.08%	-6.53%
CSc1cccc(NC(=O)Cn2nc3ccc(C(=O)NCc4ccccc4)cn3c2=O)c1	7.41%	7.13%	-20.24%
Cc1ccc(Oc2nccn3c(=O)n(CC(=O)N4CCN(c5ccccc5F)CC4)nc23)cc1	13.64%	-0.66%	-23.01%
COc1ccc(NC(=O)CSc2nc3ccccc3n3c(C(C)C)nnc23)c(OC)c1	7.3%	2.71%	-21.27%
COc1cccc(N(Cc2ccc(F)cc2)S(=O)(=O)c2ccc3nncn3c2)c1	-3.46%	1.11%	-15.36%
Cc1cccc(CN(c2ccc(F)cc2)S(=O)(=O)c2ccc3nnc(C)n3c2)c1	6.15%	1.93%	-4.65%
Cc1ccc(NC(=O)Cn2nc3c4cc(-c5ccc(C)c(C)c5)nn4ccn3c2=O)c(Cl)c1	13.54%	-1.09%	-13%
CCOc1ccc(-n2ccn3c(SCC(=O)c4ccc(C)cc4C)nnc3c2=O)cc1	5.02%	2.76%	-5.48%
Cc1cccc(Cn2nc3n(CCc4ccccc4)c(=O)c4sccc4n3c2=O)c1	3.95%	-1.37%	-11.78%
Cc1ccc(Oc2nccn3c(=O)n(CC(=O)Nc4ccc(F)cc4F)nc23)cc1	1.97%	0.56%	-6.68%
Cc1ccc(CNC(=O)CSc2nnc3c4cc(-c5ccc(C)cc5)nn4ccn23)cc1	11.71%	-0.39%	-36.09%
CCCCn1c(=O)c2sccc2n2c(CCC(=O)Nc3ccc(OC(F)(F)F)cc3)nnc12	7.36%	-0.1%	-18.58%

SMILES	Inhibition [1]	Inhibition [2]	Inhibition [3]
Cc1ccc(-c2cc3c4nnc(CCC(=O)N5CCC(Cc6ccccc6)CC5)n4ccn3n2)cc1C	14.91%	0.82%	-35.19%
CCOc1ccc(NC(=O)Cn2nc3c(Sc4ccccc4)nccn3c2=O)cc1	8.21%	7.49%	-21.93%
COc1cc(OC)c(NC(=O)Cn2nc3c4c5c(sc4ncn3c2=O)CC(C)CC5)cc1Cl (stereo not given)	11.66%	3.55%	-23.25%
Cc1cc(C)c(NC(=O)Cn2nc3c(SCc4ccc(Cl)cc4)nccn3c2=O)c(C)c1	8.66%	25.19%	-17.24%
Cc1ccc(NC(=O)Cn2nc3c(Oc4ccccc4)nccn3c2=O)c(Br)c1	-5.15%	0.27%	-6.15%
COc1ccc(NC(=O)Cn2nc3ccc(SCc4ccc(Cl)cc4)nn3c2=O)cc1OC	-4.29%	32.62%	-6.53%
COc1cc(OC)c(NC(=O)Cn2nc3c(Sc4ccc(C)cc4C)nccn3c2=O)cc1Cl	6.06%	4%	-14.9%
COc1ccc(NC(=O)Cn2nc3c(Sc4cccc(F)c4)nccn3c2=O)cc1Cl	3.02%	0.26%	-9.78%
Cc1cc2nn(CC(=O)Nc3ccccc3F)c(=O)n2c(Nc2ccc(F)c(C)c2)n1	9.21%	7.27%	-5.54%
COc1cccc(Sc2nc3ccccc3n3c(=O)n(CC(=O)Nc4ccccc4)nc23)c1	3.34%	1.24%	-26.53%
Cc1ccc(-c2ccc3nn(CC(=O)Nc4cccc(Cl)c4)c(=O)n3n2)cc1C	4.06%	0.61%	-15.53%
Cn1c(=O)c2sccc2n2c(=O)n(Cc3cccc(Br)c3)nc12	5.37%	10.92%	-9.95%
O=C(Cn1nc2c(Sc3cccc(F)c3)nccn2c1=O)Nc1ccc(F)c(Cl)c1	-2.81%	9.34%	-8.73%
CC(=O)c1cccc(NC(=O)Cn2nc3c(N4CCN(c5ccccc5C)CC4)nccn3c2=O)c1	15.26%	5.86%	-6.16%
O=C(CSc1nnc2c(=O)n(-c3cccc(F)c3)ccn12)c1ccc(F)cc1	9.88%	4%	-7.94%
Cc1ccc(Oc2nccn3c(=O)n(CC(=O)Nc4ccc(Cl)cc4F)nc23)cc1	8.24%	4.29%	-15%
CCOC(=O)c1ccc(NC(=O)Cn2nc3c(SCc4ccc(Cl)cc4)nccn3c2=O)cc1	1.65%	7.78%	-18.54%
CCOC(=O)c1ccc(NC(=O)Cn2nc3ccc(S(=O)(=O)C(C)(C)C)nn3c2=O)cc1	4.44%	15.58%	-19.66%
Cc1nnc2ccc(S(=O)(=O)N(Cc3cccc(F)c3)c3ccc4c(c3)OCO4)cn12	1.28%	3.36%	-7.24%
CCc1nnc2c(S(=O)(=O)N(Cc3cccc(F)c3)c3ccc(C)c(C)c3)cccn12	12.58%	3.78%	-9.15%
